# Experimental data taken from ChEMBL document CHEMBL3988442, “University of Dundee, Small-Polar-MMV Screening Library” (2021).
# Among all 48,000 compounds or so, about 13,000 (27%) showed an effect of 50% or more. This is one part of the list.
# Tested on: Wolbachia pipientis
# Assay: Anti-Wolbachia Cell-Based Screen
# Format: functional
# Parameters: scale not given: in the data most compounds retested in dose-response had high values
# Conditions: 5 µM
row,SMILES,Percent Effect
1,Cn1cnnc1C1CCCN(C(=O)c2ccccc2Cl)C1 (centres undefined),1.344%
2,N#Cc1c(F)cccc1NCCCOCC1CCOC1 (centres undefined),-17.11%
3,CS(=O)(=O)NCCNC(=O)c1cnc(-c2ccccc2)nc1,5.162%
4,CCn1nc2c(cc1=O)CN(CC(=O)Nc1cc(C(C)C)no1)CC2,-9.725%
5,COC(C)(C)CC(C)NC(=O)Nc1ccccn1 (centres undefined),11.35%
6,O=C(CNC(=O)C1CCCC1)NCC(O)c1ccc2ccccc2c1 (centres undefined),-9.214%
7,Nc1nccnc1CC1CCCN(Cc2cccc3[nH]ccc23)C1 (centres undefined),126.9%
8,Cc1ccc(N2CC[C@@H](NC(=O)c3cnccn3)[C@H](O)C2)nn1,13.4%
9,OC(CN(Cc1ccccc1)Cc1ccon1)c1ccco1 (centres undefined),27.39%
10,CCOCc1ncn2c1CN(S(=O)(=O)c1cccc(C)c1)CC2,-2.947%
11,CCOc1cccc(CNc2ccccc2C(=O)OC)c1O,0.1063%
12,CC(=O)N1CCC(N2CCN3C(=O)N(c4ccccc4)C[C@H]3C2)CC1,-6.558%
13,CCN(CC)c1ccc(C(=O)NCc2cccnc2-n2cncn2)cn1,14.25%
14,Fc1cccc(Cl)c1CN1CCC(c2n[nH]c3ncccc23)CC1,100.4%
15,CC(=O)Nc1nc(C2CCN(C(C)C)CC2)cs1,119.6%
16,CC(C)OCCC(=O)N(C)c1ccc(F)c(Cl)c1,3.103%
17,CC(=O)N1CCCC1c1cccc(Cc2ccccc2Cl)n1 (centres undefined),110.5%
18,NC(=O)c1ccc(N2CCN(Cc3ccc(F)cc3Cl)CC2)nn1,4.526%
19,CC(C)COC(C)C(=O)N1CCCCC1 (centres undefined),22.01%
20,CCc1nnc2n1CCN(Cc1ccc(C(=O)N3CCCC3)cc1)C2,0.2623%
21,COc1cc(F)ccc1-c1cc(CO)ccn1,-29.15%
22,CC(C)c1ncc2c(n1)CN(Cc1nc(-c3ccoc3)no1)CC2,-5.396%
23,COc1ccc(-c2nnc(C(C)N3CCOCC3)o2)cc1 (centres undefined),0.5331%
24,COc1ccc2nc(C3CC3)cc(C(=O)NCCc3nnc[nH]3)c2c1,-12.63%
25,O=C1CO[C@H]2CN(S(=O)(=O)c3ccccc3)C[C@H]2N1c1ccccc1,-3.468%

row,SMILES,Percent Effect
1,CC(C)c1nc(C2CCCN(C(=O)CCc3cscn3)C2)no1 (centres undefined),114.7%
2,Cc1ccc(CNc2ccn(CCC(N)=O)n2)c(Br)c1,-13.88%
3,Cn1nc(COCC2CC2)c2c1CCN(Cc1ccco1)C2.O=C(O)C(F)(F)F,-12.11%
4,O=C(c1cccnc1SCc1ccccc1)N1CCOCC1,174.3%
5,O=C(c1cccnc1)N1CCC(c2nc(O)cc(-c3ccncc3)n2)C1 (centres undefined),89.59%
6,CC1(C)OC(=O)N(CC(=O)N2CCC(c3ccccc3Cl)C2)C1=O (centres undefined),91.31%
7,Cc1ccc(CN2CCn3cc(CN4CCN(C)CC4)nc3C2)cc1.O=C(O)C(F)(F)F.O=C(O)C(F)(F)F.O=C(O)C(F)(F)F,108%
8,Cc1nc(C2CCCN(C(=O)c3ccc(OCC4CC4)nc3)C2)no1 (centres undefined),97.67%
9,CC(C)c1nnc(NC(=O)Cc2ccc(F)cc2)[nH]1,-66.88%
10,Cc1ccc(CC(=O)NC(C)C(=O)N2CCS(=O)(=O)CC2)s1 (centres undefined),0.993%
11,CC(C)NC(=O)[C@@]12CCO[C@@H]1CCN(Cc1ccc3c(c1)OCO3)C2.O=C(O)C(F)(F)F,90.31%
12,Cc1cc(=O)[nH]c(SC(C)C(=O)N2CCC(NS(C)(=O)=O)CC2)n1 (centres undefined),-6.463%
13,COCC1CN(S(=O)(=O)c2cccc(F)c2)Cc2nccn2C1 (centres undefined),114.5%
14,CCN(CC)CCn1cc(NC(=O)Nc2ccccc2OC)cn1,2.741%
15,c1ccc(-c2nccc(CNC3CCc4ncnn4C3)n2)cc1 (centres undefined),120.1%
16,Cc1cccc(N2CCN(CCC(=O)NCc3ccc(C)s3)CC2)c1,3.46%
17,CCOC(=O)N1CCN(CC(=O)Nc2nnc(C)s2)CC1,-13.53%
18,CN(C)c1nccc(C2CCCCN2Cc2cnn3cccnc23)n1 (centres undefined),74.52%
19,Cc1csc(C(C)(C)NCC(=O)N2CCCC(C(N)=O)C2)n1 (centres undefined),-19.83%
20,Cc1cc(N(Cc2cccs2)C2CC2)n2nc(C(F)(F)F)nc2n1,103%
21,Cc1cc(CN(Cc2ccccc2)CC(O)c2cccs2)on1 (centres undefined),-11.7%
22,Cn1cccc1C(=O)N1CC[C@H]2[C@H](CO[C@H]2CNS(C)(=O)=O)C1,-6.617%
23,CCN(Cc1noc(C)n1)C(=O)C(c1ccccc1C)N(C)C (centres undefined),20.53%
24,CCOCc1cncc2c1CCN(C(=O)c1cscn1)C2.O=C(O)C(F)(F)F,95.41%
25,CN(CCS(=O)(=O)c1cc(Cl)ccc1Cl)CC(=O)Nc1cccc(F)c1,-24.13%

row,SMILES,Percent Effect
1,CN(C)c1cc(CNC(=O)c2ccc(=O)[nH]n2)ccn1,0.8371%
2,COCC1CC2(CCNCC2)CN1Cc1csc(C)n1.O=C(O)C(F)(F)F.O=C(O)C(F)(F)F (centres undefined),-1.413%
3,c1cnc(-c2cnc(N3CCSCC3)nc2C2CCCO2)cn1 (centres undefined),-3.576%
4,CCc1ccc(S(=O)(=O)N2CCCC3(CCCN3S(C)(=O)=O)C2)cc1 (centres undefined),114.6%
5,CC(=O)N1CC(=O)N(c2ccsc2)CC12CCN(Cc1ccccn1)C2.O=C(O)C(F)(F)F (centres undefined),-6.842%
6,O=C(CCc1ccco1)NCC1CCCN1c1cccnn1 (centres undefined),2.662%
7,COc1ccccc1C1(CNc2cn[nH]c(=O)c2Cl)CC1,2.708%
8,CC(=O)Nc1ccc2nc(-c3nccn3C[C@@H]3CCCO3)ccc2c1,-0.02427%
9,Cc1ccc(CN2CC[C@@H](NS(C)(=O)=O)[C@@H]2Cc2ccncc2)o1.O=C(O)C(F)(F)F.O=C(O)C(F)(F)F,0.02145%
10,CC(C)(C)CNC[C@H]1Cn2ccnc2CO1,-18.46%
11,CCN(CC)Cc1cc(=O)n2c(n1)CN(S(=O)(=O)C1CC1)CCC2.O=C(O)C(F)(F)F,115.6%
12,CC(=O)N1CCCC1c1ccc(C(=O)N2CCOCC2)s1 (centres undefined),-4.925%
13,CC1(C)OCC2(CO1)CN(S(=O)(=O)c1ccc(Br)s1)C2,-6.121%
14,CC(=O)N1[C@H](Cn2cncn2)C[C@@H]2CN(c3ncc(F)cn3)CC[C@@H]21.O=C(O)C(F)(F)F,-4.782%
15,CN(C)CCN(C)C(=O)Cn1cccc2cc(-c3ccc(F)cc3)nc1-2,149.6%
16,CNc1cncc(C2CCCN2Cc2ccccn2)n1 (centres undefined),-6.614%
17,CC(C)c1noc(C2CCCN2S(=O)(=O)N2CCCCCC2)n1 (centres undefined),33.89%
18,Cc1noc(C)c1CNCC1Cn2nncc2CO1.O=C(O)C(F)(F)F (centres undefined),106%
19,CCOCc1nc2c(c(NCCNC(C)=O)n1)CCN(C(C)=O)CC2,14.8%
20,O=S1(=O)CCCN1Cc1coc(-c2cccs2)n1,4.552%
21,CC(CCSc1ccccc1)N1CCCN(C(N)=O)CC1 (centres undefined),1.732%
22,CN(C)C(=O)N1CCN(Cc2ccc3occc3c2)[C@H]2CS(=O)(=O)C[C@H]21,-2.327%
23,O=C(NCCCn1cncn1)c1ccc(-c2ccccc2)[nH]c1=O,-1.732%
24,O=C(NC[C@H]1OC[C@@H](NCc2ccccc2F)[C@@H]1O)c1ccc(F)cc1,-2.288%
